High-throughput results deposited in PubChem BioAssay by several laboratories.
EBNA-1 inh: EBNA-1 DNA-binding inhibitors, primary screen, biochemical, fluorescence polarization; hit rate 0.34% among 300,000; inhibition, % at 14.8 µM; in the data active means inhibition above about 28%
MEX-5 binding: MEX-5 zinc finger RNA-binding disruptors – biochemical, C. elegans, fluorescence polarization, MLPCN library, primary screen; Zinc finger protein mex-5 (Caenorhabditis elegans), Q9XUB2; MEX-5/FITC-TCR2 RNA binding; active compounds read low; activity score (negative = inhibition of binding), % at 10 µM; hit rate 0.38% among 300,000; AID 1832, 2009;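 active means inhibition past about -25% in most replicates, and total fluorescence under double the plate's negative control median, limit read from the data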;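 further: 0% = DMSO and -100% = 5 µM competing unlabeled TCR2 RNA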
Target sequence (Q9XUB2 whole entry, looked up): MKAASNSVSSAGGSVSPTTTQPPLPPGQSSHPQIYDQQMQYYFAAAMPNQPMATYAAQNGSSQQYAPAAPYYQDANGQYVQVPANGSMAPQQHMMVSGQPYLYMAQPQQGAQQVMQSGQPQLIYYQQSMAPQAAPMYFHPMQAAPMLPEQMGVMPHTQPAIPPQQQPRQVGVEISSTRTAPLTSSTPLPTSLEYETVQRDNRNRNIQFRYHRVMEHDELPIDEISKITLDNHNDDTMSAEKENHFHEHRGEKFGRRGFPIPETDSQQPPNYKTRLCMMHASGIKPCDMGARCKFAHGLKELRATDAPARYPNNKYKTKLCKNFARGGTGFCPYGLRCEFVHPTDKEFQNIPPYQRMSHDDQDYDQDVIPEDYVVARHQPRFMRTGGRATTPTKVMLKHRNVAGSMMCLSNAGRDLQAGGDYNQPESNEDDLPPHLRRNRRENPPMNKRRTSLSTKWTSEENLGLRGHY
EBV gp42 block: Epstein-Barr virus gp42 inhibitors, primary screen, biochemical, uHTS, fluorescence polarization. Glycoprotein 42 (Epstein-Barr virus (strain AG876)), Q1HVG2. Fluorescence polarization binding assay, mP read-out. inhibition, % (tested at 21.74 µM). hit rate 0.42% among 220,000; in the data active means inhibition above about 50%
ZTA DNA inh: ZTA (EBV) inhibition in EBNA-1 counter-screen; ZTA-DNA binding, fluorescence polarization; hit rate 0.15% among 320,000; P03206; inhibition, % at 11 µM; AID 2234; in the data active means inhibition above about 33%
Zta DNA confirm: EBV Zta binding to ZRE DNA, inhibitors, confirmation, biochemical, fluorescence polarization, triplicate. inhibition, % at 11.1 µM. shares compounds with ZTA DNA inh. hit rate 30% among 320;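 active means mean inhibition across triplicate runs above the hit threshold derived for the original primary screen, cut at about 33% in these data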;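 further: 0% = Zta with DMSO and 100% = wells lacking Zta protein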
EBNA-1 counter: EBNA-1 DNA-binding inhibition, counter-screen for ZTA inhibitor project, biochemical, fluorescence polarization. AID 2362, 2010. inhibition, % at 14.8 µM. shares compounds with ZTA DNA inh. 320 tested, under 10 active; call rule not given here
Numbers without * were called inactive; . = not tested or not shown. Sampled rows, rich in hits. Any-hit rate of the full collection: about 1%.

SMILES | EBNA-1 inh | MEX-5 binding | EBV gp42 block | ZTA DNA inh | Zta DNA confirm | EBNA-1 counter
O=c1[nH]c(-c2ccc(Cl)cc2)nc(=S)[nH]1 | 1 | 0 | -9 | 46* | 3 | -10
O=C(O)c1ccc(N2C(=O)CC(SC(=NCc3ccc4c(c3)OCO4)Nc3ccccc3)C2=O)cc1 (stereo not given) | -3 | 3 | -7 | 15 | . | .
CCOC(=O)c1c(C)[nH]c(C)c1S(=O)(=O)N1CCCCC1 | -9 | -2 | . | -19 | . | .
Cc1ccccc1OCCNC(=O)/C=C/c1ccccc1 | -4 | 0 | 13 | 129* | -12 | -4
Nc1c(C(=O)Nc2ccccc2)sc2nc3c(c(-c4ccco4)c12)CCC3 | -5 | -5 | 4 | -6 | . | .
COc1ccc(C(=O)Nc2ccc(C(=O)Nc3cccnc3)cc2)cc1 | 11 | -1 | . | 52* | 23 | 7
CCc1ccc2nc(SCC(=O)Nc3ccccc3N3CCOCC3)c(C#N)cc2c1 | 3 | 0 | -4 | -12 | . | .
Cc1ccc(N2C(=O)[C@@H]3[C@H](C2=O)C2c4ccccc4C=CN2[C@@H]3C(=O)c2ccco2)c(C)c1 (stereo not given in full) | -1 | 5 | . | -2 | . | .
COc1cc2c(cc1O)CCN(C(=O)CSc1nncn1C)[C@@H]2C | . | . | . | 4 | . | .
O=C(/C=C/c1ccco1)NC(=S)Nc1ccc(C(=O)O)cc1 | -11 | -32* | . | 54* | 38* | 1
COCC1CCCCN1C(=O)c1ccc2nc(Cc3ccc(OC)c(OC)c3)oc2c1 (stereo not given) | 10 | 1 | . | 35* | -6 | -3
CCOC(=O)c1c(NC(=O)c2cc(C)on2)c2cc([N+](=O)[O-])ccc2n1C | -4 | -4 | -12 | 4 | . | .
Cn1c2ccccc2c(=O)n2c(=O)c3ccccc3cc12 | -2 | -10 | 1 | 43* | 33* | -7
COc1ccc(C)cc1N(CC(=O)NCCSCc1ccco1)S(=O)(=O)c1ccc(C)cc1 | -12 | 1 | . | -1 | . | .
O=C(O)C1Nc2c(Cl)cc(Cl)c(Cl)c2C2C=CCC12 (stereo not given) | 0 | -2 | . | -9 | . | .
COc1cc2c(cc1O)CC[n+]1cc3c(OC)c(OC)ccc3cc1-2 | 12 | -3 | 0 | 0 | . | .
O=C(CNC(=O)c1ccc(-c2ccccc2)cc1)OCc1c(Cl)cccc1Cl | 15 | 1 | -8 | -9 | . | .
CCOc1cc(/C=C2/C(=O)ON=C2C)ccc1OCc1ccc(F)cc1 | -4 | 33 | -124 | 35* | 4 | 0
NS(=O)(=O)c1ccc(NC(=O)Cc2cccs2)cc1 | . | 1 | . | . | . | .
CC1(C)Cc2c(sc(NC(=O)COc3cccc4ccccc34)c2C#N)C(C)(C)N1 | 5 | -4 | -16 | 48* | 51* | -5
Cc1ccc2nc(-c3ccc(SCC(=O)O)nc3)[nH]c2c1 | 1 | 1 | -19 | -6 | . | .
CC1=NN(c2cccc(C(=O)O)c2)C(=O)/C1=C\C=C\c1ccco1 | 13 | -27* | 18 | 70* | 67* | 5
N#Cc1c(N2CCCC2)nc(N)c2c(N)nc(N3CCCC3)cc12 | 10 | -2 | -6 | 60* | 55* | -26
COc1cccc(NS(=O)(=O)c2ccc3c(c2)C2C=CCC2C(c2ccc(C(=O)O)cc2)N3)c1 (stereo not given) | -1 | -66* | 16 | 38* | 25 | 4
CC(C)(C(=O)Nc1nccs1)c1ccccc1 | 2 | 5 | -25 | 40* | 2 | -1
COc1cc(/C=C/C(=O)/C=C(O)/C=C/c2ccc(O)c(OC)c2)ccc1O | . | . | . | 34* | 14 | -8
CC(Oc1ccc(Cl)cc1Cl)C(=O)NNC(=O)C(=O)N1CCCC1 (stereo not given) | 13 | 0 | . | 21 | . | .
CCOc1ccc(C2C=C(c3ccccc3)Nc3ncnn32)cc1 (stereo not given) | 2 | 2 | 25 | -3 | . | .
CC1(C)CC(=O)C2=C(C1)OC(N)=C(C#N)C2c1ccccc1[N+](=O)[O-] (stereo not given) | 2 | -80* | 15 | 129* | 3 | -12
COc1ccc(C2=[N+](C)CCn3cccc32)c(OC)c1 | 12 | 0 | -36 | 33* | 1 | 1
